Source: PubChem BioAssay (Broad Institute)
ROS inducer = inducers of reactive oxygen species in cancer cells; U2OS ROS induction, H2DCF-DA fluorescence; ROS induction (% of piperlongumine), % at 10 µM; 46,000 tested, 2% active; in the data active means ROS induction above about 79%, passing the limit was not always enough;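 further: 0% = DMSO vehicle median and 100% = reference compound median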
YB-1 expr inh = YB-1 expression inhibition; U2OS, qRT-PCR YB-1 vs CDIP delta delta Cp, 16 h; hits give high values; zero = DMSO, each unit about twofold; AID 434959; delta delta Cp (YB-1 minus CDIP) (concentration not given with the values); 30,000 tested, 0.37% active;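 active means delta delta Cp rounded down to an integer at or above 3, about 3 SD of DMSO wells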;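 further: higher means less YB-1 transcript or more CDIP transcript relative to DMSO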
Numbers without * were called inactive; / = no result shown. Only some compounds are listed: those with a hit (about 2.3% of all), similar ones and a draw of the others.

SMILES	ROS inducer	YB-1 expr inh
CC(C)n1c(SCCC(=O)O)nc2ccccc21	-6	/
COc1ccc(OC(C)C(=O)Nc2cc3oc4ccccc4c3cc2OC)cc1 (configuration not stated)	-3	/
C/C1=C/CC/C(CO)=C\[C@H]2OC(=O)C(CN3CCCC3C(=O)O)[C@@H]2[C@@H](OC(=O)C(C)CO)C1 (some centres not stated)	132*	1.8
CC(C)NC(=O)Nc1ccc2c(c1)C(=O)N([C@H](C)CO)C[C@H](C)[C@H](CN(C)C(=O)Nc1ccc(C(F)(F)F)cc1)O2	23	0.17
CCCn1c2ccccc2c2nnc(SCCCC(=O)c3ccc4c(c3)OCCO4)nc21	142*	/
C[C@H]1CN([C@@H](C)CO)C(=O)Cc2cc(NS(=O)(=O)c3cn(C)cn3)ccc2O[C@@H]1CN(C)Cc1ccc(Oc2ccccc2)cc1	-7	0.53
C[C@H](CO)N1C[C@H](C)[C@H](CN(C)Cc2cccc(C(F)(F)F)c2)Oc2ncc(-c3cccc(C(F)(F)F)c3)cc2C1=O	160*	0.61
CS/C(NCC1CC1)=C(/C#N)C(=O)c1ccc(Cl)cc1	196*	-0.47
C[C@H](CO)N1C[C@H](C)[C@H](CN(C)Cc2ccc(Cl)c(Cl)c2)Oc2ccc(NC(=O)CCCCCC(=O)Nc3ccccc3N)cc2C1=O	29	0.15
COc1ccccc1OCCCSc1nc(-c2ccccc2)cc(=O)[nH]1	126*	/
CC(C)=CCc1c(O[C@@H]2O[C@H](CO)[C@@H](O)[C@H](O)[C@H]2O)cc(O)c2c1O[C@H](c1ccc(O)cc1)[C@@H](O)C2=O	-10	-0.21
C[C@@H]1CCCCO[C@@H](CN(C)C(=O)NC2CCCCC2)[C@@H](C)CN([C@H](C)CO)C(=O)c2cc(NS(C)(=O)=O)ccc2O1	-9	-0.58
C[C@@H]1CN([C@@H](C)CO)C(=O)c2cccc(NC(=O)C3CCOCC3)c2O[C@@H]1CN(C)C(=O)NC1CCCCC1	-10	-0.01
Cc1cc(C)nc(/N=C2\NC(=O)CC(C(=O)O)N2c2ccc(F)c(Cl)c2)n1 (configuration not stated)	2	/
C[C@H](CO)N1C[C@H](C)[C@H](CN(C)C(=O)Nc2ccc(F)cc2)Oc2ncc(-c3cccc(C(F)(F)F)c3)cc2C1=O	91*	0.057
C[C@H](CO)N1C[C@H](C)[C@H](CN(C)Cc2ccc(Oc3ccccc3)cc2)Oc2ccc(NC(=O)Cc3ccccc3)cc2C1=O	2	-0.27
COC(=O)CN1C=C(C(=O)OC)C(c2ccc(Cl)cc2)C(C(=O)OC)=C1	-7	/
Nc1nncn1C(=O)CCCOc1ccccc1	-25	/
C[C@H](CO)N1C[C@H](C)[C@@H](CN(C)S(=O)(=O)c2ccccc2)Oc2ccc(NC(=O)Nc3ccccc3)cc2C1=O	-5	0.33
O=C1O[C@H](c2ccccc2)[C@H](c2ccccc2)N2[C@H]1[C@@H](C(=O)O)[C@]1(C(=O)Nc3ccc(C#CC4(O)CCCCCC4)cc31)[C@H]2c1ccc(OCCO)cc1	16	0.0048
Cc1cc(-n2nc3ccccc3n2)c2oc(SCc3nnc(-c4ccccc4)o3)nc2c1	3	/
